# Measured values taken from PubChem BioAssay AID1159580 (chemical genetic matrix, 2015).
# In all, about 5,500 compounds went through this assay and about 2,000 (36%) were called active. About 18% were inconclusive and are not listed. This is one part of the list. Unmarked numbers belong to inactive results. Cut-off read from the data, not from the text of the source: active = normalized growth mostly below about 0.91 (no sharp cut-off); inconclusive = no clear call, values can overlap the other calls; inactive = mostly above about 0.92.
# Test: chemical genetic growth profiling, strain panel (AID 1159580);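 note: tested at 20 µM; growth read once vehicle control cultures reached saturation at 30 °C; 1 = growth at the plate median or of vehicle wells; lower values mean less growth of the strain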
# Conditions: growth OD
compound,measurement,setting,value
Cc1cc(O)cc(C)c1Cl,normalized growth,"S. cerevisiae deletion strains, locus YKL009W, strain mrt4, stronger effect = lower value",0.931
same,normalized growth,"S. cerevisiae deletion strains, locus YKL068W, stronger effect = lower value",1
same,normalized growth,"S. cerevisiae deletion strains, locus YKL085W, strain MDH1 (second series), stronger effect = lower value",0.971
same,normalized growth,"S. cerevisiae deletion strains, locus YKL085W, strain MDH1, stronger effect = lower value",0.971
same,normalized growth,"S. cerevisiae deletion strains, locus YKL160W, strain elf1, stronger effect = lower value",0.915
same,normalized growth,"S. cerevisiae deletion strains, locus YKL190W, strain CNB1, stronger effect = lower value",1
same,normalized growth,"S. cerevisiae deletion strains, locus YKR001C, strain vps1, stronger effect = lower value",0.846 (active)
same,normalized growth,"S. cerevisiae deletion strains, locus YKR026C, strain gcn3, stronger effect = lower value",0.952
same,normalized growth,"S. cerevisiae deletion strains, locus YKR091W, strain srl3, stronger effect = lower value",0.958
same,normalized growth,"S. cerevisiae deletion strains, locus YLL001W, strain dnm1, stronger effect = lower value",0.875 (active)
same,normalized growth,"S. cerevisiae deletion strains, locus YLL026W, stronger effect = lower value",0.915 (active)
same,normalized growth,"S. cerevisiae deletion strains, locus YLL041C, strain sdh2, stronger effect = lower value",0.957
same,normalized growth,"S. cerevisiae deletion strains, locus YLR027C, strain aat2, stronger effect = lower value",0.941
same,normalized growth,"S. cerevisiae deletion strains, locus YLR039C, strain RIC1, stronger effect = lower value",0.765
same,normalized growth,"S. cerevisiae deletion strains, locus YLR058C, strain SHM2, stronger effect = lower value",1
same,normalized growth,"S. cerevisiae deletion strains, locus YLR102C, strain apc9, stronger effect = lower value",1
same,normalized growth,"S. cerevisiae deletion strains, locus YLR113W, strain HOG1, stronger effect = lower value",0.944
same,normalized growth,"S. cerevisiae deletion strains, locus YLR221C, strain rsa3, stronger effect = lower value",0.856 (active)
same,normalized growth,"S. cerevisiae deletion strains, locus YLR258W, strain gsy2, stronger effect = lower value",0.924
same,normalized growth,"S. cerevisiae deletion strains, locus YLR262C, strain YPT6 (second series), stronger effect = lower value",0.403 (active)
same,normalized growth,"S. cerevisiae deletion strains, locus YLR262C, strain YPT6, stronger effect = lower value",0.736
same,normalized growth,"S. cerevisiae deletion strains, locus YLR268W, strain sec22, stronger effect = lower value",1.01
same,normalized growth,"S. cerevisiae deletion strains, locus YLR320W, strain mms22, stronger effect = lower value",0.815 (active)
same,normalized growth,"S. cerevisiae deletion strains, locus YLR330W, strain CHS5, stronger effect = lower value",0.994
same,normalized growth,"S. cerevisiae deletion strains, locus YLR342W, strain FKS1 (second series), stronger effect = lower value",0.982
same,normalized growth,"S. cerevisiae deletion strains, locus YLR342W, strain FKS1, stronger effect = lower value",0.935
same,normalized growth,"S. cerevisiae deletion strains, locus YLR357W, strain rsc2, stronger effect = lower value",1.1
same,normalized growth,"S. cerevisiae deletion strains, locus YLR370C, strain arc18, stronger effect = lower value",0.902 (active)
same,normalized growth,"S. cerevisiae deletion strains, locus YLR371W, strain rom2, stronger effect = lower value",0.997
same,normalized growth,"S. cerevisiae deletion strains, locus YLR384C, strain iki3, stronger effect = lower value",0.992
same,normalized growth,"S. cerevisiae deletion strains, locus YLR418C, strain cdc73, stronger effect = lower value",1
same,normalized growth,"S. cerevisiae deletion strains, locus YML016C, strain PPZ1, stronger effect = lower value",0.992
same,normalized growth,"S. cerevisiae deletion strains, locus YML032C, strain rad52, stronger effect = lower value",0.957
same,normalized growth,"S. cerevisiae deletion strains, locus YML120C, strain ndi1, stronger effect = lower value",0.917
same,normalized growth,"S. cerevisiae deletion strains, locus YML124C, strain tub3, stronger effect = lower value",0.996
same,normalized growth,"S. cerevisiae deletion strains, locus YMR058W, strain fet3, stronger effect = lower value",0.871 (active)
same,normalized growth,"S. cerevisiae deletion strains, locus YMR078C, strain ctf18, stronger effect = lower value",0.994
same,normalized growth,"S. cerevisiae deletion strains, locus YMR125W, strain sto1, stronger effect = lower value",1.04
same,normalized growth,"S. cerevisiae deletion strains, locus YMR129W, stronger effect = lower value",0.966
same,normalized growth,"S. cerevisiae deletion strains, locus YMR205C, strain PFK2, stronger effect = lower value",0.898
same,normalized growth,"S. cerevisiae deletion strains, locus YMR223W, strain ubp8, stronger effect = lower value",1.02
same,normalized growth,"S. cerevisiae deletion strains, locus YMR231W, strain pep5, stronger effect = lower value",0.754 (active)
same,normalized growth,"S. cerevisiae deletion strains, locus YMR307W, strain GAS1, stronger effect = lower value",0.904
same,normalized growth,"S. cerevisiae deletion strains, locus YNL067W, strain RPL9B, stronger effect = lower value",0.972
same,normalized growth,"S. cerevisiae deletion strains, locus YNL071W, strain lat1, stronger effect = lower value",0.821 (active)
same,normalized growth,"S. cerevisiae deletion strains, locus YNL153C, strain GIM3, stronger effect = lower value",1.02
same,normalized growth,"S. cerevisiae deletion strains, locus YNL183C, strain NPR1, stronger effect = lower value",0.88
same,normalized growth,"S. cerevisiae deletion strains, locus YNL209W, strain ssb2, stronger effect = lower value",0.929
same,normalized growth,"S. cerevisiae deletion strains, locus YNL233W, strain BNI4, stronger effect = lower value",0.992
same,normalized growth,"S. cerevisiae deletion strains, locus YNL248C, strain rpa49, stronger effect = lower value",0.835 (active)
same,normalized growth,"S. cerevisiae deletion strains, locus YNL250W, strain rad50, stronger effect = lower value",0.992
same,normalized growth,"S. cerevisiae deletion strains, locus YNL271C, strain bni1, stronger effect = lower value",1
same,normalized growth,"S. cerevisiae deletion strains, locus YNL298W, strain CLA4, stronger effect = lower value",0.913
same,normalized growth,"S. cerevisiae deletion strains, locus YNL307C, strain MCK1, stronger effect = lower value",0.995
same,normalized growth,"S. cerevisiae deletion strains, locus YNL322C, strain KRE1 (second series), stronger effect = lower value",0.961
same,normalized growth,"S. cerevisiae deletion strains, locus YNR049C, strain mso1, stronger effect = lower value",0.97
same,normalized growth,"S. cerevisiae deletion strains, locus YNR052C, strain pop2, stronger effect = lower value",1.01
same,normalized growth,"S. cerevisiae deletion strains, locus YOL006C, strain TOP1, stronger effect = lower value",0.979
same,normalized growth,"S. cerevisiae deletion strains, locus YOL012C, strain htz1",1.64
same,normalized growth,"S. cerevisiae deletion strains, locus YOL147C, strain pex11, stronger effect = lower value",0.997
same,normalized growth,"S. cerevisiae deletion strains, locus YOR001W, strain rrp6, stronger effect = lower value",0.892
same,normalized growth,"S. cerevisiae deletion strains, locus YOR061W, strain CKA2, stronger effect = lower value",0.993
same,normalized growth,"S. cerevisiae deletion strains, locus YOR069W, strain VPS5, stronger effect = lower value",1
same,normalized growth,"S. cerevisiae deletion strains, locus YOR070C, strain gyp1, stronger effect = lower value",0.906 (active)
same,normalized growth,"S. cerevisiae deletion strains, locus YOR080W, strain dia2, stronger effect = lower value",1.02
same,normalized growth,"S. cerevisiae deletion strains, locus YOR083W, strain WHI5, stronger effect = lower value",0.899
same,normalized growth,"S. cerevisiae deletion strains, locus YOR106W, strain vam3, stronger effect = lower value",0.817 (active)
same,normalized growth,"S. cerevisiae deletion strains, locus YOR136W, strain idh2, stronger effect = lower value",0.998
same,normalized growth,"S. cerevisiae deletion strains, locus YOR144C, strain elg1, stronger effect = lower value",1
same,normalized growth,"S. cerevisiae deletion strains, locus YOR184W, strain ser1, stronger effect = lower value",0.958
same,normalized growth,"S. cerevisiae deletion strains, locus YOR231W, strain MKK1, stronger effect = lower value",0.946
same,normalized growth,"S. cerevisiae deletion strains, locus YOR265W, strain rbl2, stronger effect = lower value",0.945
same,normalized growth,"S. cerevisiae deletion strains, locus YOR270C, strain vph1, stronger effect = lower value",0.674 (active)
same,normalized growth,"S. cerevisiae deletion strains, locus YOR290C, strain snf2, stronger effect = lower value",0.908
same,normalized growth,"S. cerevisiae deletion strains, locus YOR316C, strain cot1, stronger effect = lower value",0.993
same,normalized growth,"S. cerevisiae deletion strains, locus YPL051W, strain arl3, stronger effect = lower value",0.715 (active)
same,normalized growth,"S. cerevisiae deletion strains, locus YPL055C, strain LGE1, stronger effect = lower value",0.947
same,normalized growth,"S. cerevisiae deletion strains, locus YPL078C, strain atp4, stronger effect = lower value",0.838 (active)
same,normalized growth,"S. cerevisiae deletion strains, locus YPL106C, strain sse1, stronger effect = lower value",1.1
same,normalized growth,"S. cerevisiae deletion strains, locus YPL240C, strain hsp82, stronger effect = lower value",0.951
same,normalized growth,"S. cerevisiae deletion strains, locus YPL241C, strain CIN2, stronger effect = lower value",0.999
same,normalized growth,"S. cerevisiae deletion strains, locus YPL256C, strain CLN2, stronger effect = lower value",0.92
same,normalized growth,"S. cerevisiae deletion strains, locus YPR119W, strain clb2, stronger effect = lower value",0.997
same,normalized growth,"S. cerevisiae deletion strains, locus YPR141C, strain kar3, stronger effect = lower value",0.999
same,normalized growth,"S. cerevisiae deletion strains, locus YPR163C, strain tif3, stronger effect = lower value",1.01
same,normalized growth,"S. cerevisiae deletion strains, locus YPR167C, strain met16, stronger effect = lower value",0.99
same,normalized growth,"S. cerevisiae deletion strains, strain wtn01, stronger effect = lower value",0.96
same,normalized growth,"S. cerevisiae strains, strain wild type, stronger effect = lower value",0.998
